Among the data in PubChem BioAssay (NCATS) are Potency and outcome values, retold here.

SMILES strings stand for the structures. Inconclusive results are not listed. Activity calls are given as the source filed them. Calls come from the whole dose curve; as a rule, active = well fitted curve in the direction sought with a large enough effect; inconclusive = small, poorly fitted or top-dose-only effect, or another doubt; inactive = no such curve, though single readings can be large; an effect the other way counts as inactive or inconclusive.

The nature of experiment [1]: qHTS of pediatric cancer cell lines to identify multiple opportunities for drug repurposing: Primary screen for A673 cells (AID 1347092). Note: nearly all actives have a fitted effect of over 45% in size. In a few lines:
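Titration-based qHTS on A673 cells: MIPE compounds spanned 11 points (0.78 nM to 46 µM final), NPC compounds 8 points (0.59 nM to 46 µM final). Viability after 48 h was measured by ATP luminescence.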
In general terms: In qHTS, concentration-response curves come from the screen itself.

Experiment [2] is described as follows: qHTS of pediatric cancer cell lines to identify multiple opportunities for drug repurposing: Primary screen for SK-N-MC cells (AID 1347093). Note: potency is the fitted concentration of half-maximal effect. An outline of the steps:
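Metabolically active cells were quantified by ATP-dependent luminescence (CellTiter-Glo, 15 min at room temperature) following 48 h treatment. Cells had been plated at 500-1,000 per well and settled for 5 h beforehand.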

A short description of experiment [3]: qHTS of pediatric cancer cell lines to identify multiple opportunities for drug repurposing: Primary screen for BT-37 cells (AID 1347094). Note: series mostly up to about 57 µM. An outline of the steps: (§1)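 CRCs from 8- or 11-point titrations (lowest final 0.59 nM NPC, 0.78 nM MIPE). Cell viability: CellTiter-Glo after 48 h incubation, 15 min room-temperature development, luminescence imaging.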
Experiment [4] can be described thus: qHTS of pediatric cancer cell lines to identify multiple opportunities for drug repurposing: Primary screen for U-2 OS cells (AID 1347096). Note: nearly all actives have a fitted effect of over 50% in size. An outline of the steps: (§2)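 Viability after 48 h compound treatment at 37C, 500-1,000 cells/well, read as ATP luminescence with CellTiter-Glo. Primary screens used 11-point (MIPE, 0.78 nM-46 µM) or 8-point (NPC, 0.59 nM-46 µM) final concentrations; follow-up screens used 11-point dilutions.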

A short description of experiment [5]: qHTS of pediatric cancer cell lines to identify multiple opportunities for drug repurposing: Primary screen for Saos-2 cells (AID 1347097). Note: nearly all actives have a fitted effect of over 40% in size. Note: potency is the fitted concentration of half-maximal effect. In a few lines: as §1
Experiment [6] can be described thus: qHTS of pediatric cancer cell lines to identify multiple opportunities for drug repurposing: Primary screen for NB1643 cells (AID 1347099). Note: nearly all actives have a fitted effect of over 50% in size. Note: potency is the fitted concentration of half-maximal effect. An outline of the steps:
as §1

The nature of experiment [7]: qHTS of pediatric cancer cell lines to identify multiple opportunities for drug repurposing: Primary screen for LAN-5 cells (AID 1347100). An outline of the steps:
as §2

Experiment [8] can be described thus: qHTS of pediatric cancer cell lines to identify multiple opportunities for drug repurposing: Primary screen for Rh18 cells (AID 1347102). Note: nearly all actives have a fitted effect of over 65% in size. In a few lines:
as §2

Experiment [9] is described as follows: qHTS of pediatric cancer cell lines to identify multiple opportunities for drug repurposing: Primary screen for OHS-50 cells (AID 1347103). Note: nearly all actives have a fitted effect of over 40% in size. Note: potency is the fitted concentration of half-maximal effect. In a few lines: (§3)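 Cells (500-1,000/well) rested 5 h, then received compounds for 48 h; metabolically active cells were measured by CellTiter-Glo luminescence. Final concentrations spanned up to 46 µM (MIPE, 11-point) or 0.59 nM-46 µM (NPC, 8-point) in primary screens, 11-point in follow-ups.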

A short description of experiment [10]: qHTS of pediatric cancer cell lines to identify multiple opportunities for drug repurposing: Primary screen for RD cells (AID 1347104). Note: nearly all actives have a fitted effect of over 55% in size. Note: potency is the fitted concentration of half-maximal effect. An outline of the steps:
as §1

The nature of experiment [11]: qHTS of pediatric cancer cell lines to identify multiple opportunities for drug repurposing: Primary screen for control Hh wild type fibroblast cells (AID 1347106).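 Note: series mostly up to about 46 µM; a drop in luminescence marks cytotoxicity and a rise apparent proliferation; nearly all actives have a fitted effect of over 55% in size.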 An outline of the steps: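 Cells (500-1,000/well) in growth media were settled 5 h at 37 degrees C, then given compounds for 48 h. Viability was read as CellTiter-Glo luminescence. Primary runs used MIPE at 11 points (0.78 nM-46 µM) and NPC at 8 points (0.59 nM-46 µM); follow-ups used 11 points.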

A short description of experiment [12]: qHTS of pediatric cancer cell lines to identify multiple opportunities for drug repurposing: Primary screen for Rh30 cells (AID 1347107). Note: series mostly up to about 46 µM; nearly all actives have a fitted effect of over 75% in size. In a few lines: as §2
A short description of experiment [13]: qHTS of pediatric cancer cell lines to identify multiple opportunities for drug repurposing: Primary screen for Rh41 cells (AID 1347108).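 Note: series mostly up to about 46 µM; luminescence drop marks cytotoxic hits; nearly all actives have a fitted effect of over 70% in size.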 In a few lines: as §1
A short description of experiment [14]: qHTS of pediatric cancer cell lines to identify multiple opportunities for drug repurposing: Primary screen for SK-N-SH cells (AID 1347098). Note: nearly all actives have a fitted effect of over 65% in size. Note: potency is the fitted concentration of half-maximal effect. An outline of the steps: as §3
Experiment [15] can be described thus: qHTS of pediatric cancer cell lines to identify multiple opportunities for drug repurposing: Primary screen for MG 63 (6-TG R) cells (AID 1347105). Note: nearly all actives have a fitted effect of over 50% in size. In a few lines: as §1
The nature of experiment [16]: qHTS of pediatric cancer cell lines to identify multiple opportunities for drug repurposing: Primary screen for BT-12 cells (AID 1347101). Note: nearly all actives have a fitted effect of over 25% in size. In a few lines: as §3
The nature of experiment [17]: qHTS of pediatric cancer cell lines to identify multiple opportunities for drug repurposing: Primary screen for NB-EBc1 cells (AID 1347095). An outline of the steps:
as §1

The nature of experiment [18]: qHTS of pediatric cancer cell lines to identify multiple opportunities for drug repurposing: Confirmatory screen for NB1643 cells (AID 1347109). Note: nearly all actives have a fitted effect of over 45% in size. An outline of the steps: as §2
Experiment [19] in a line: qHTS of pediatric cancer cell lines to identify multiple opportunities for drug repurposing: Confirmatory screen for A673 cells (AID 1347110). Note: nearly all actives have a fitted effect of over 65% in size. Note: potency is the fitted concentration of half-maximal effect. In a few lines: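 Forty-eight-hour viability assay. Follow-up compounds ran at 11-point dilutions; positive control bortezomib at 2.3 uM final, neutral control DMSO.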
A short description of experiment [20]: qHTS of pediatric cancer cell lines to identify multiple opportunities for drug repurposing: Confirmatory screen for SK-N-MC cells (AID 1347111).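 Note: potency is the fitted concentration of half-maximal effect; cells exposed to compound for 48 h before the readout; nearly all actives have a fitted effect of over 70% in size.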 The following applies: SK-N-MC cell viability. In a few lines: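 SK-N-MC cells at 500-1,000 cells/well in growth media were pre-incubated 5 h, then exposed to compounds at 11-point dilutions for 48 h at 37 degrees C, 5% CO2. Viability was read as CellTiter-Glo luminescence.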

Regarding `O=C(O)CP(=O)(O)O`, the Potency entry in experiment [1], in [2], in [3], in [4], in experiment [5] and in [6] was “inactive” in each case. The Potency result in [7], in experiment [8], in [9], in experiment [10], in [12] and in experiment [13] was “inactive” in each case. Also, the call in experiment [11] was inactive.

For `NC(N)=NC(=O)Cc1c(Cl)cccc1Cl`, the Potency result in [1], in experiment [2], in [3], in [4], in experiment [5] and in experiment [14] was “inactive” each time. Moreover, the Potency entry in experiment [6], in [7], in experiment [8], in [10], in [15] and in [12] was “inactive” throughout. In addition, the Potency entry in experiment [13] is “inactive”. Further, the compound was classed as inactive in experiment [11].

For `CCO/C([O-])=N/c1c[n+](N2CCOCC2)no1`, the Potency entry in experiment [1], in [2], in experiment [3], in experiment [5], in [14] and in experiment [6] was “inactive” in each case. The Potency entry in [7], in [16], in experiment [8], in experiment [9], in experiment [10] and in experiment [12] was “inactive” in each case. Moreover, the Potency entry in experiment [13] was “inactive”. For the same compound, in experiment [11], the compound was called inactive.

On to `CC(C)NCC(O)c1cc(O)cc(O)c1` (configuration not stated), for which the Potency result in [1], in [3], in experiment [5], in [14], in experiment [7] and in experiment [16] was “inactive” throughout. Further, the Potency result in experiment [8], in experiment [9], in [10], in [15], in experiment [12] and in [13] was “inactive” in each case. Also, the call in experiment [11] was inactive.

For the compound `COc1ccc([C@@H]2Sc3ccccc3N(CCN(C)C)C(=O)[C@@H]2OC(C)=O)cc1`, the Potency result in experiment [1], in experiment [2], in [3], in [5], in [14] and in [6] was “inactive” throughout. Also, the Potency entry in experiment [7], in [16], in [8], in experiment [9], in experiment [10] and in experiment [15] was “inactive” throughout. The Potency entry in experiment [12] and in [13] was “inactive” in each case. Besides, the call in [11] was inactive.

With `C(=C\c1ccccc1)/CN1CCN(C(c2ccccc2)c2ccccc2)CC1`, the Potency entry in experiment [3], in experiment [4], in experiment [14], in experiment [6], in experiment [7] and in experiment [16] was “inactive” each time. In addition, the Potency result in experiment [8], in [12] and in [13] was “inactive” throughout. Besides, the Potency in experiment [9] was 27.6 µM (active). Further, in experiment [11], the result was inactive.

For the compound `Cc1nc2ccccn2c(=O)c1CCN1CCC(C(=O)c2ccc(F)cc2)CC1`, the Potency result in experiment [3], in experiment [17], in experiment [4], in experiment [14], in experiment [6] and in experiment [7] was “inactive” each time. Further, the Potency entry in [8], in experiment [10], in [15], in experiment [12] and in experiment [13] was “inactive” throughout. The result in experiment [11] was inactive.

With `COc1cc2c(cc1OC)-c1cc(=Nc3c(C)cc(C)cc3C)n(C)c(=O)n1CC2`, the Potency in [2] is 4.22 µM (active); in [9], 21.9 µM (active); in [10] it was 23.7 µM (active). The Potency result in experiment [8] and in experiment [12] was “inactive” throughout. Also, the result in experiment [11] was inactive.

`COC(=O)[C@H]1[C@H]2C[C@@H]3c4[nH]c5cc(OC)ccc5c4CCN3C[C@H]2C[C@@H](OC(=O)c2cc(OC)c(OC)c(OC)c2)[C@@H]1OC`: the Potency result in experiment [3], in experiment [17], in [4], in experiment [6], in experiment [7] and in [8] was “inactive” in each case. Further, the Potency entry in experiment [12] was “inactive”. The Potency in [5] was 23.7 µM (active). The compound was called inactive in [11].

With `CN/C(=C\[N+](=O)[O-])NCCSCc1ccc(CN(C)C)o1`, the Potency in experiment [2] was 0.001 µM (active); in experiment [6], 37.6 µM (active); in [19], 5.22 µM (active); in experiment [20], 11.7 µM (active). Besides, the Potency entry in experiment [3], in [17], in experiment [4], in [5], in experiment [14] and in experiment [7] was “inactive” in each case. Moreover, the Potency entry in experiment [16], in [8], in [9], in [15], in [12] and in [18] was “inactive” throughout. For the same compound, the compound was classed as inactive in experiment [11].

With `CCc1cccc(N(C)C(N)=Nc2cccc3ccccc23)c1`, the Potency result in experiment [17], in experiment [6], in experiment [7] and in experiment [12] was “inactive” in each case. The Potency was 18.8 µM (active) in [5] and 15.5 µM (active) in [9]. For the same compound, the compound was classed as inactive in experiment [11].

Consider `CCC(=O)c1ccc2c(c1)N(CCCN(C)C)c1ccccc1S2`, for which the Potency result in [17], in experiment [4], in experiment [6], in [12] and in [13] was “inactive” throughout. Moreover, the Potency is 34.4 µM (active) in experiment [14] and 30.9 µM (active) in [9]. For the same compound, in experiment [11], the compound was classed as inactive.

Regarding `CN1C[C@H](C(=O)N[C@]2(C)O[C@@]3(O)[C@@H]4CCCN4C(=O)[C@H](Cc4ccccc4)N3C2=O)C[C@@H]2c3cccc4[nH]cc(c34)C[C@H]21`, the Potency entry in experiment [3], in experiment [4], in [6], in experiment [7], in experiment [10] and in [15] was “inactive” throughout. The Potency entry in [12], in experiment [13], in experiment [18] and in [19] was “inactive” in each case. Further, the Potency in experiment [14] was 30.7 µM (active). Besides, the compound was classed as inactive in experiment [11].

As to `CC1=C(C)C(=O)C(CCCCC#CCCCC#CCO)=C(C)C1=O`, the Potency entry in experiment [3], in experiment [17], in [4], in experiment [14], in [8] and in experiment [10] was “inactive” in each case. Further, the Potency entry in experiment [12] and in experiment [13] was “inactive” throughout. Besides, the Potency in [9] was 21.9 µM (active). The compound was classed as inactive in [11].

In the case of `Cc1nc2sccn2c(=O)c1CCN1CCC(=C(c2ccc(F)cc2)c2ccc(F)cc2)CC1`, the Potency entry in experiment [3], in experiment [4], in [6], in experiment [7], in experiment [8] and in experiment [15] was “inactive” in each case. Further, the Potency result in experiment [12] and in experiment [13] was “inactive” in each case. Further, the Potency in experiment [9] is 27.6 µM (active).

For the compound `CN(C)CCCN1c2ccccc2Sc2ccc(C(F)(F)F)cc21`, the Potency entry in experiment [4], in experiment [12] and in experiment [13] was “inactive” in each case. In addition, the Potency is 24.6 µM (active) in experiment [9] and 26.1 µM (active) in experiment [20]. In addition, the compound was called inactive in experiment [11].

In the case of `CCN(CC)CCCN(c1ccccc1)C1Cc2ccccc2C1`, the Potency result in [3], in [17], in [4], in experiment [5], in experiment [6] and in experiment [8] was “inactive” in each case. For the same compound, the Potency result in [15], in experiment [12] and in experiment [13] was “inactive” in each case. For the same compound, the compound was called inactive in experiment [11].

Regarding `COC(=O)C1=C(C)NC(C)=C(C(=O)OCCN(C)Cc2ccccc2)C1c1cccc([N+](=O)[O-])c1` (configuration not stated), the Potency in experiment [5] is 29.9 µM (active); in [14] it was 4.33 µM (active); in experiment [6], 21.1 µM (active); in experiment [9] it was 17.4 µM (active). Further, the call in [11] was inactive. Besides, the Potency entry in experiment [12] was “inactive”.
